sPLA2-III inh: Blocks human group III sPLA2 activity. Q9NZ20. QFRET BODIPY PC-A2 liposome hydrolysis, fluorescence. inhibition, % at 12.2 µM. 0.56% of 370,000 active. AID 743126;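 active = inhibition above mean plus 3 SD of compounds lying within the high and low control bounds, cut at about 19% in these data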
Target sequence (Q9NZ20 whole entry, looked up): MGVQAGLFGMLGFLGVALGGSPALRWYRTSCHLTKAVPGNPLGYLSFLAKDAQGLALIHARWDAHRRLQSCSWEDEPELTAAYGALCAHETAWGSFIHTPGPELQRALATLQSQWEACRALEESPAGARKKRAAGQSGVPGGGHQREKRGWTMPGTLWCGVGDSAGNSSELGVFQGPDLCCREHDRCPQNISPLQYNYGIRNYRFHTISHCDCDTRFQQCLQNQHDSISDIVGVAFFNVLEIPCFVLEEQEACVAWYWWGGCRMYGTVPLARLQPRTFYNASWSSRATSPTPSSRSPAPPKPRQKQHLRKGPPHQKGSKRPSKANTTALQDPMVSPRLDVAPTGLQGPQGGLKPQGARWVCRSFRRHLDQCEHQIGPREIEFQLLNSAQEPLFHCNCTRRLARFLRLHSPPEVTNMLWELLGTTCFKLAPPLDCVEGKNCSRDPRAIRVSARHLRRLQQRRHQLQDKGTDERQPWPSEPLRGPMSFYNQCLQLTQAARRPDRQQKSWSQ
HIF act: HIF pathway transcriptional activation. U2OS HRE-luciferase reporter, luminescence; normalized: DMSO 0%, desferrioxamine 100%. activation, % at 7.5 µM (by protocol). 0.32% of 300,000 active. AID 1910;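 active = mean activation of at least 10% of the iron chelator positive control signal, with at least half of replicates also reaching 10%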
PLC-beta3 inh: blocks human PLC-beta3 enzyme activity; Q01970; Purified PLC-beta3, fluorogenic substrate, fluorescence; inhibition, % at 12.2 µM; 0.18% of 370,000 active; AID 720704; in the data active = inhibition above about 11%
PLCg1 inh: inhibitors of human phospholipase C gamma1; P19174; purified PLC-gamma1, fluorogenic substrate, fluorescence; inhibition, % at 12.2 µM; 0.84% of 370,000 active; AID 720700
AHR activator: activates the human aryl hydrocarbon receptor; P35869; AHR-responsive luciferase reporter cells, luminescence; activation, % at 5 µM; 2.5% of 320,000 active; in the data active = activation above about 47%
Yeast superoxide: yeast age-related superoxide inhibition as caloric restriction mimetic; S. cerevisiae aged cells, superoxide DHE fluorescence; active compounds read low; superoxide response (% of plate mean), % at 10 µM; 0.18% of 330,000 active;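 active = superoxide response under a set limit, about three screen SD below normal, cut at about 65% in these data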;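 note: yeast aged for seven days with compound at 30 °C before DHE staining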
PLCg1 ctr: PLC-gamma1 inhibition, counter-screen for PLC-beta3 hits; AID 743258; purified PLC-gamma1, fluorogenic substrate, fluorescence; inhibition, % at 12.3 µM; 3.1% of 3,300 active; shares compounds with PLCg1 inh
PLCb3 confirm: human PLC-beta3 inhibition, confirmation | shares compounds with PLCg1 inh | purified PLC-beta3, fluorogenic substrate fluorescence | AID 743261 | inhibition, % at 12.3 µM | 1% of 3,300 active; in the data active = inhibition above about 11%
Each line names hits and unclear results; the compound was inactive in the other large screens (follow-up assays come after a bar, where shown). This is a sample that favours compounds with a hit; in the whole collection about 3.9% have one here. Cut-off read from the data, not from the text of the source, unless noted: active = inhibition above about 9.5%; inactive = the rest.

CC(C)N1CCc2c(sc(NC(=O)C(F)F)c2-c2nc3ccccc3s2)C1	none (no result: HIF act, AHR activator, Yeast superoxide)
CCCn1c(N2CCC(Cc3ccccc3)CC2)nc2c1c(=O)[nH]c(=O)n2C	PLCg1 inh 12 | PLCg1 ctr inactive | PLCb3 confirm inactive
CC[C@@H](CCCc1ccccc1OC)CCS(=O)(=O)C(C)(C)C	none (no result: HIF act, AHR activator, Yeast superoxide)
Cc1nc(SCC(=O)Nc2cccc(S(=O)(=O)N3CCOCC3)c2)nc(C)c1C	PLCg1 inh 14 (no result: HIF act) | PLCg1 ctr inactive | PLCb3 confirm inactive
COC(=O)[C@]12C[C@H](CC(=O)NCc3ccc(C)o3)C(=O)N(Cc3ccccc3)C1=C[C@H](C(C)(C)C)O[C@@H]2C	PLCg1 inh 10.2 (no result: HIF act, AHR activator, Yeast superoxide) | PLCg1 ctr inactive | PLCb3 confirm inactive
N#Cc1ccc(Cn2nnc(-c3ccc(N4CCOCC4)cc3)n2)cc1	none (no result: HIF act, AHR activator, Yeast superoxide)
COc1ccc(CC(=O)N/N=C/c2cccn2-c2ccc([N+](=O)[O-])cc2)cc1OC	PLCg1 inh 12 | PLCg1 ctr inactive | PLCb3 confirm inactive
Cc1ccc(C(=O)N/N=C\C=C\c2ccc(Br)cc2)cn1	none
COc1ccc(NC(=O)c2ccc(Cn3cc(Cl)cn3)cc2)cc1	none
Cc1cc2n(n1)SC(Nc1ccc(F)cc1)N2 (stereo not given)	PLCg1 inh 10 | PLCg1 ctr inactive | PLCb3 confirm inactive
Cc1cc(/C=C2\SC(=S)NC2=O)c(C)[nH]1	none
O=C(NCC1CCCO1)c1[nH]c(C(F)(F)F)nc1-c1ccccc1 (stereo not given)	none (no result: HIF act, AHR activator, Yeast superoxide)
CN(C)S(=O)(=O)c1cc(NC(=O)[C@H](Cc2ccccc2)N2C(=O)c3ccccc3C2=O)ccc1Cl	PLC-beta3 inh 10.8, AHR activator 71.3 | PLCg1 ctr inactive | PLCb3 confirm inactive
O=C1CC(c2ccccc2)Oc2cc(O)ccc21 (stereo not given)	none
Cc1onc(-c2ccccc2Cl)c1C(=O)OCn1nnc2ccccc2c1=O	PLCg1 inh 10.7 (no result: HIF act) | PLCg1 ctr inactive | PLCb3 confirm inactive
O=C(N/N=C/c1ccc(N2CCCC2)c([N+](=O)[O-])c1)c1cccnc1	PLC-beta3 inh 16, PLCg1 inh 18 | PLCg1 ctr inactive | PLCb3 confirm inactive
N/C(CSc1ccc(Cl)cc1)=N\NC(=O)c1ccncc1	none
COC(=O)[C@]12C[C@H](CC(=O)NCCCCc3ccccc3)C(=O)N(Cc3ccccc3)C1=C[C@H](C(C)C)O[C@@H]2C1CC1	PLCg1 inh 10.2 (no result: HIF act, AHR activator, Yeast superoxide) | PLCg1 ctr inactive | PLCb3 confirm inactive
Cc1ccc(NC(=O)OCCCN2C(=O)CCC23CCC(C)CC3)cc1 (stereo not given)	none (no result: HIF act, AHR activator, Yeast superoxide)
O=c1cc2c(=O)oc3cc(O)c(O)oc3c2c(O)c1O	PLCg1 inh 33.1 (no result: AHR activator, Yeast superoxide) | PLCg1 ctr inactive | PLCb3 confirm inactive
CC1Cc2nc(SCC(=O)NCC3CCCO3)n(Cc3ccccc3)c(=O)c2S1 (stereo not given)	PLCg1 inh 9.6 | PLCg1 ctr inactive | PLCb3 confirm inactive
O=C(c1ccco1)N1CCN(C(=O)C2CC(c3ccccc3F)=NO2)CC1 (stereo not given)	PLCg1 inh 14 | PLCg1 ctr inactive | PLCb3 confirm inactive
COc1ccc(CN2CCN(c3ccccn3)CC2)c(OC)c1	PLCg1 inh 10.0 | PLCg1 ctr inactive | PLCb3 confirm inactive
O=C(CCc1nnc2n(Cc3ccc(F)cc3)c(=O)c3ccccc3n12)N1CCN(c2ccccn2)CC1	none
COc1cc(C2c3c(oc4ccccc4c3=O)C(=O)N2Cc2ccco2)ccc1O (stereo not given)	none
Cc1cccc(C2NC(=O)c3c(sc(C)c3C)N2)c1O (stereo not given)	none
CN1C(=O)SC(Nc2ccccc2)C1=O (stereo not given)	PLCg1 inh 9.5 | PLCg1 ctr inactive | PLCb3 confirm inactive
Cc1ccc(S(=O)(=O)N2CCN(CC(=O)NC3CCCc4ccccc43)CC2)c(C)c1 (stereo not given)	none
O=[N+]([O-])c1ccc2[nH]cc(S(=O)(=O)N3CCN(c4cccc(Cl)c4)CC3)c2c1	PLCg1 inh 10.2 | PLCg1 ctr 14.1 | PLCb3 confirm inactive
Cn1cccc1-c1nc2ccc(NC(=O)c3ccc([N+](=O)[O-])cc3)cc2[nH]1	PLCg1 inh 14 | PLCg1 ctr inactive | PLCb3 confirm inactive
COc1ccc(N2CCN(C(=O)CCCn3c(=O)[nH]c4cc(Cl)ccc4c3=O)CC2)cc1	PLCg1 inh 11 | PLCg1 ctr inactive | PLCb3 confirm inactive
ONC(=Nc1ccc(Cl)cc1)c1ccccc1	PLC-beta3 inh 12 | PLCg1 ctr inactive | PLCb3 confirm 12
O=C(NCCCn1ccnc1)c1ccccc1Cl	none
O=C(NC(C(=O)c1ccccc1)n1cnccc1=O)c1ccccc1 (stereo not given)	PLCg1 inh 11 | PLCg1 ctr inactive | PLCb3 confirm inactive
CCNC(=O)Nc1ccc2c(c1)C(=O)N(C)[C@H]1CC[C@H](CC(=O)N[C@H](C)c3ccccc3)O[C@@H]1CO2	PLCg1 inh 9.5 (no result: HIF act, AHR activator, Yeast superoxide) | PLCg1 ctr 11.3 | PLCb3 confirm 11.7
CCc1ccc(C(=O)NNc2cc(Cl)ccc2Cl)cc1	PLCg1 inh 10.0 | PLCg1 ctr inactive | PLCb3 confirm inactive
Cc1cccc(NC2=CC(=O)CC(C)(C)C2)c1C	PLCg1 inh 9.8 | PLCg1 ctr inactive | PLCb3 confirm inactive
C/C(=N\NC(=O)c1[nH]c2c([N+](=O)[O-])cc(C)cc2c1-c1ccccc1)c1cccnc1	none
O=C(NC1CCCCC1)N1CCCC(c2nc(-c3cccs3)no2)C1 (stereo not given)	PLCg1 inh 10.2 | PLCg1 ctr inactive | PLCb3 confirm inactive
c1ccc(CNc2c(-c3cccc(SC4CCCCC4)c3)nc3ccccn23)cc1	none (no result: HIF act)
CCOc1ccccc1C(=O)Nc1ccccc1O	none
C=CCSc1nc2c(c(C3CC=CCC3)c1C#N)CCC2 (stereo not given)	none
COCc1[nH][nH]c(=O)c1C=Nc1ccc(OC(F)(F)F)cc1	PLC-beta3 inh 11 | PLCg1 ctr inactive | PLCb3 confirm inactive
CCN1CCN(C(=S)NC(=O)c2cccs2)CC1	none
O=c1c(-c2ccco2)[n+]([O-])c2ccccc2n1OCc1ccccc1F	none
COC(=O)c1c(N)sc2c1CC(C)(C)OC2	PLCg1 inh 11 | PLCg1 ctr inactive | PLCb3 confirm inactive

From PubChem
